Laboratory results taken from PubChem BioAssay (NCI).
The panel holds about 83,000 compounds, 20% with a hit somewhere; the sample as a whole holds those more often.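 Each cell line was grown in a 96-well plate and treated with one concentration of compound for 48 hours. Values below 10 were considered active.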 Unmarked numbers belong to inactive results. Calls of active or inactive are those of the source.

Experiments:
Assay in all cases: NCI-60 one-dose screen, 48 h (100 = growth as untreated, 0 = no growth, -100 = all killed)
Settings in all cases: 10 µM unless noted
SR leukemia = system: SR leukemia
RPMI-8226 leukemia = system: RPMI-8226 leukemia
OVCAR-8 ovarian = system: OVCAR-8 ovarian
OVCAR-4 ovarian = system: OVCAR-4 ovarian
SK-OV-3 ovarian = system: SK-OV-3 ovarian
IGROV1 ovarian = system: IGROV1 ovarian
OVCAR-3 ovarian = system: OVCAR-3 ovarian
NCI/ADR-RES ovarian = system: NCI/ADR-RES ovarian
T-47D breast = system: T-47D breast
BT-549 breast = system: BT-549 breast
MDA-MB-435 melanoma = system: MDA-MB-435 melanoma
SW-620 colon = system: SW-620 colon
MCF7 breast = system: MCF7 breast
HCT-116 colon = system: HCT-116 colon
HCC-2998 colon = system: HCC-2998 colon
KM12 colon = system: KM12 colon
OVCAR-5 ovarian = system: OVCAR-5 ovarian
HS 578T breast = system: HS 578T breast

CCc1cccc(-c2ccccc2)c1
growth (SR leukemia): 52.4%
growth (RPMI-8226 leukemia): 80.5%
growth (OVCAR-8 ovarian): 101%
growth (OVCAR-4 ovarian): 101%
growth (SK-OV-3 ovarian): 103%
growth (IGROV1 ovarian): 107%
growth (OVCAR-3 ovarian): 109%
growth (NCI/ADR-RES ovarian): 111%
growth (T-47D breast): 110%
growth (BT-549 breast): 97.1%
growth (MDA-MB-435 melanoma): 109%
growth (SW-620 colon): 99.8%
growth (MCF7 breast): 105%
growth (HCT-116 colon): 98.8%
growth (HCC-2998 colon): 110%
growth (KM12 colon): 102%

CC(C)C1(C(C)C)NC(=O)NC1=O
growth (RPMI-8226 leukemia): 117%
growth (OVCAR-8 ovarian): 110%
growth (OVCAR-5 ovarian): 101%
growth (OVCAR-4 ovarian): 107%
growth (SK-OV-3 ovarian): 108%
growth (IGROV1 ovarian): 99.4%
growth (OVCAR-3 ovarian): 110%
growth (HS 578T breast): 92.6%
growth (NCI/ADR-RES ovarian): 103%
growth (T-47D breast): 109%
growth (BT-549 breast): 111%
growth (MDA-MB-435 melanoma): 114%
growth (SW-620 colon): 127%
growth (MCF7 breast): 101%
growth (HCT-116 colon): 98.5%
growth (HCC-2998 colon): 102%
growth (KM12 colon): 138%

C#CC(=O)/C=C/CCCCCCC#CC(=O)CCC(=O)C#CCCCCCC/C=C/C(=O)C#C
growth (SR leukemia): -34.8% (active)
growth (RPMI-8226 leukemia): -31.6% (active)
growth (OVCAR-8 ovarian): 8.53% (active)
growth (OVCAR-4 ovarian): 23.5%
growth (SK-OV-3 ovarian): 91.8%
growth (IGROV1 ovarian): -39.5% (active)
growth (OVCAR-3 ovarian): 7.03% (active)
growth (HS 578T breast): 47%
growth (NCI/ADR-RES ovarian): 11%
growth (T-47D breast): 24.8%
growth (MDA-MB-435 melanoma): -33.6% (active)
growth (SW-620 colon): 8.47% (active)
growth (MCF7 breast): 21.6%
growth (HCT-116 colon): -7.8% (active)
growth (HCC-2998 colon): 63.9%
growth (KM12 colon): 49.2%

COc1cc(Nc2ncccc2C(=O)Nc2nc3ccc(F)cc3s2)cc(OC)c1OC
growth (SR leukemia): 104%
growth (OVCAR-8 ovarian): 91.2%
growth (OVCAR-4 ovarian): 5% (active)
growth (SK-OV-3 ovarian): 91.7%
growth (IGROV1 ovarian): 74.5%
growth (OVCAR-3 ovarian): 55.6%
growth (HS 578T breast): 72.8%
growth (NCI/ADR-RES ovarian): 67.2%
growth (T-47D breast): 36.2%
growth (BT-549 breast): 89.3%
growth (MDA-MB-435 melanoma): 21%
growth (SW-620 colon): 96.8%
growth (MCF7 breast): 94.9%
growth (HCT-116 colon): 13.8%
growth (HCC-2998 colon): 84.7%
growth (KM12 colon): 78.9%

CS(=O)(=O)OCC(COS(C)(=O)=O)C(c1ccccc1)c1ccccc1
growth (SR leukemia): 74.7%
growth (OVCAR-8 ovarian): 118%
growth (OVCAR-5 ovarian): 110%
growth (OVCAR-4 ovarian): 106%
growth (SK-OV-3 ovarian): 101%
growth (IGROV1 ovarian): 102%
growth (OVCAR-3 ovarian): 127%
growth (HS 578T breast): 104%
growth (NCI/ADR-RES ovarian): 99%
growth (T-47D breast): 100%
growth (BT-549 breast): 97.3%
growth (MDA-MB-435 melanoma): 105%
growth (SW-620 colon): 99.3%
growth (MCF7 breast): 101%
growth (HCT-116 colon): 95.9%
growth (HCC-2998 colon): 109%
growth (KM12 colon): 104%

CC[C@H]1[C@@H]2C=C[C@@H]3[C@H]4C/C=C\C(=O)NCCC[C@@H]5NC(=O)/C(=C(O)/C=C/[C@@H]4C[C@@H]3[C@H]2C[C@H]1C)C5=O
growth (RPMI-8226 leukemia): 6.24% (active)
growth (OVCAR-8 ovarian): -54.8% (active)
growth (OVCAR-5 ovarian): 41.6%
growth (OVCAR-4 ovarian): -31.5% (active)
growth (SK-OV-3 ovarian): 1.98% (active)
growth (IGROV1 ovarian): -66.5% (active)
growth (OVCAR-3 ovarian): -94.7% (active)
growth (HS 578T breast): -2.24% (active)
growth (NCI/ADR-RES ovarian): -57.2% (active)
growth (T-47D breast): 33.7%
growth (BT-549 breast): -49.2% (active)
growth (MDA-MB-435 melanoma): -81% (active)
growth (SW-620 colon): 69.2%
growth (MCF7 breast): 41.3%
growth (HCT-116 colon): -11.8% (active)
growth (HCC-2998 colon): 52.8%
growth (KM12 colon): 63.8%

COc1ccc(-c2nnc(SCC(=O)Nc3ccc(C(=O)/C=C/c4ccccc4)cc3)o2)cc1OC
growth (SR leukemia): 88.1%
growth (RPMI-8226 leukemia): 70.5%
growth (OVCAR-8 ovarian): 98.8%
growth (OVCAR-4 ovarian): 101%
growth (SK-OV-3 ovarian): 109%
growth (IGROV1 ovarian): 103%
growth (OVCAR-3 ovarian): 105%
growth (NCI/ADR-RES ovarian): 93.5%
growth (T-47D breast): 98.7%
growth (BT-549 breast): 98.3%
growth (MDA-MB-435 melanoma): 92.7%
growth (SW-620 colon): 103%
growth (MCF7 breast): 56%
growth (HCT-116 colon): 51.8%
growth (HCC-2998 colon): 116%
growth (KM12 colon): 99.6%

Nc1nc(=S)ss1
growth (SR leukemia): 80.6%
growth (OVCAR-8 ovarian): 104%
growth (OVCAR-5 ovarian): 114%
growth (OVCAR-4 ovarian): 106%
growth (SK-OV-3 ovarian): 101%
growth (IGROV1 ovarian): 133%
growth (OVCAR-3 ovarian): 116%
growth (HS 578T breast): 98.2%
growth (NCI/ADR-RES ovarian): 104%
growth (T-47D breast): 98.9%
growth (BT-549 breast): 101%
growth (MDA-MB-435 melanoma): 102%
growth (SW-620 colon): 99.2%
growth (MCF7 breast): 98.3%
growth (HCT-116 colon): 97.3%
growth (HCC-2998 colon): 97%
growth (KM12 colon): 111%

Oc1ccccc1/C=N/c1ccccn1
growth (SR leukemia): 104%
growth (RPMI-8226 leukemia): 78%
growth (OVCAR-8 ovarian): 95%
growth (OVCAR-4 ovarian): 106%
growth (SK-OV-3 ovarian): 99.6%
growth (OVCAR-3 ovarian): 111%
growth (NCI/ADR-RES ovarian): -97.1% (active)
growth (T-47D breast): 95.9%
growth (MDA-MB-435 melanoma): 122%
growth (SW-620 colon): 107%
growth (MCF7 breast): 97.7%
growth (HCT-116 colon): 103%
growth (HCC-2998 colon): -94.1% (active)
growth (KM12 colon): 113%

NC(N)=N/N=C/c1ccc([N+](=O)[O-])cc1
growth (SR leukemia): 110%
growth (OVCAR-8 ovarian): 108%
growth (OVCAR-5 ovarian): 99.1%
growth (OVCAR-4 ovarian): 102%
growth (SK-OV-3 ovarian): 108%
growth (IGROV1 ovarian): 125%
growth (OVCAR-3 ovarian): 117%
growth (HS 578T breast): 86.5%
growth (NCI/ADR-RES ovarian): 78.5%
growth (T-47D breast): 98.7%
growth (BT-549 breast): 85.5%
growth (MDA-MB-435 melanoma): 112%
growth (SW-620 colon): 94.1%
growth (MCF7 breast): 93.1%
growth (HCT-116 colon): 90.6%
growth (HCC-2998 colon): 99.9%
growth (KM12 colon): 103%

CCC1(C(N)=O)CC2C=CC1CC2 (centres undefined)
growth (SR leukemia): 109%
growth (RPMI-8226 leukemia): 89.1%
growth (OVCAR-8 ovarian): 61.2%
growth (OVCAR-4 ovarian): 108%
growth (SK-OV-3 ovarian): 91.9%
growth (OVCAR-3 ovarian): 115%
growth (HS 578T breast): 149%
growth (NCI/ADR-RES ovarian): 244%
growth (T-47D breast): 101%
growth (MDA-MB-435 melanoma): 121%
growth (SW-620 colon): 108%
growth (MCF7 breast): 98%
growth (HCT-116 colon): 107%
growth (HCC-2998 colon): -100% (active)
growth (KM12 colon): 117%

COc1ccccc1P(c1ccccc1OC)c1ccccc1OC
growth (SR leukemia): 107%
growth (RPMI-8226 leukemia): 113%
growth (OVCAR-8 ovarian): 66%
growth (OVCAR-4 ovarian): 100%
growth (SK-OV-3 ovarian): 91.2%
growth (OVCAR-3 ovarian): 108%
growth (HS 578T breast): 133%
growth (NCI/ADR-RES ovarian): 172%
growth (T-47D breast): 87.6%
growth (MDA-MB-435 melanoma): 115%
growth (SW-620 colon): 103%
growth (MCF7 breast): 95.9%
growth (HCT-116 colon): 94.2%
growth (HCC-2998 colon): -97.4% (active)
growth (KM12 colon): 86.4%

CCCCNc1cc(C(=O)O)cc(S(N)(=O)=O)c1Oc1ccccc1
growth (SR leukemia): 104%
growth (RPMI-8226 leukemia): 112%
growth (OVCAR-8 ovarian): 107%
growth (OVCAR-4 ovarian): 105%
growth (SK-OV-3 ovarian): 108%
growth (IGROV1 ovarian): 109%
growth (OVCAR-3 ovarian): 115%
growth (NCI/ADR-RES ovarian): 99.1%
growth (T-47D breast): 103%
growth (BT-549 breast): 104%
growth (MDA-MB-435 melanoma): 99.3%
growth (SW-620 colon): 99.1%
growth (MCF7 breast): 111%
growth (HCT-116 colon): 110%
growth (HCC-2998 colon): 103%
growth (KM12 colon): 107%
